Compounds with a hit are over-represented: about 10% of the library has one in this group of screens.
HP1b binding inh – HP1-beta chromodomain-methylated histone interaction inhibition | P83916 | AlphaScreen HP1-beta / biotin-H3K9me3 peptide binding | Potency, µM (highest dose often 114 µM), for inactives: at the top dose activity change, negative = inhibition, actives largely listed as inhibitors | hit rate 0.56% among 390,000 | AID 540317; also: potency is read from the fitted curve at half-maximal effect; nearly all actives have a fitted effect of over 70% in size
Target sequence (P83916 whole entry, looked up): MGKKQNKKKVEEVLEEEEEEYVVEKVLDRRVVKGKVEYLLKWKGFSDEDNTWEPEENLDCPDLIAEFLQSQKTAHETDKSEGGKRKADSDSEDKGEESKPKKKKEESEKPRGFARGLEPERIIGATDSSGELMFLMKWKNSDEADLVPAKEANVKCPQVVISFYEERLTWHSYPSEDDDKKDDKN
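AlphaScreen: HP1-beta (50 nM) preformed 30 min with biotin-H3(1-18)K9me3 peptide (50 nM) in PBS pH 7.4, 0.01% Tween-20. Compound added for 30 min at RT, then streptavidin donor/nickel chelate acceptor beads (10 ug/mL) for 30 min.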
CtBP-E1A blk – CtBP/E1A binding inhibition; AlphaScreen GST-E1A/His-CtBP binding, 1536-well; active compounds read low; activity change, % (test concentration not listed); hit rate 0.49% among 340,000; AID 651724; in the data active = activity change below about -65%; inconclusive = mostly about -30% to -63%; also: % is scaled to controls: 0 for no effect and ±100 for the full control effect
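Protein mix (5X: 125 nM each GST-E1A, His-CtBP) was incubated with pinned compound 2 h at 37 deg C in dark, in 50 mM Tris pH 8.0 buffer with 300 mM NaCl. Glutathione donor and nickel acceptor beads followed; AlphaScreen signal read after 1 h.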
JMJD2A Tudor – JMJD2A Tudor domain (human) inhibition; AID 504339; Potency, µM (top dose mostly 114 µM), without a hit: at the highest dose activity change, negative = inhibition, usual class: inhibitors; AlphaScreen JMJD2A-Tudor / H3K4me3 peptide binding; O75164; hit rate 4.4% among 390,000; also: potency is read from the fitted curve at half-maximal effect; % is scaled to controls: 0 for no effect and ±100 for the full control effect; nearly all actives have a fitted effect of over 50% in size
G9a inh-1 – G9a (human) methyltransferase inhibition. Q96KQ7. G9a H3K9 monomethylation, AlphaScreen, 2 h. Potency, µM (series often up to 102 µM), without a hit: at the top dose activity, negative = inhibition, usual class: inhibitors. hit rate 8.8% among 350,000. AID 504332; also: potency is read from the fitted curve at half-maximal effect; % is scaled to controls: 0 for no effect and ±100 for the full control effect; nearly all actives have a fitted effect of over 75% in size
Target sequence (Q96KQ7 913-1193 limits assumed): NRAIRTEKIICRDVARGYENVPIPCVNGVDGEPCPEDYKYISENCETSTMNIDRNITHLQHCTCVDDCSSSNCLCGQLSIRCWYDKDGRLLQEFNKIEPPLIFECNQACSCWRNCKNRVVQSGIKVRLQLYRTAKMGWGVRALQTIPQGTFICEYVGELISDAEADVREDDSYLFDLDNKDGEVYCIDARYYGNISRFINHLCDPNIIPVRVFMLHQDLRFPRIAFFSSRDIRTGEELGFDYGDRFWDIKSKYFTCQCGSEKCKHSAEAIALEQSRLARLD
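G9a (20 nM) was preincubated 15 min with compound, then reacted 2 h at room temperature with 500 nM biotin-H3K9 peptide and 20 µM SAM. Monomethyl-H3K9 detected by AlphaScreen using anti-H3K9me1 antibody.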
Six1-Eya2 inh – blocks human Six1 binding to Eya2 | Q15475+O00167 | AlphaScreen GST-Six1/His-Eya2 binding, biochemical; active compounds read low | activity change, % (test concentration not listed) | hit rate 0.56% among 360,000 | AID 651725; in the data active = activity change below about -65%; inconclusive = mostly about -30% to -63%; also: % is scaled to controls: 0 for no effect and ±100 for the full control effect
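Six1/Eya2 binding was read as AlphaScreen signal after compounds were pinned into GST-Six1 plus His-tagged Eya2 (5X stock 250/500 nM) in pH 8.0 Tris/NaCl/TCEP buffer, beads added, then incubated 1 h, 37 C, dark.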
BAZ2B block – blocks human BAZ2B; AID 504333; Potency, µM (series often up to 114 µM), for inactives: top-dose activity change, negative = inhibition, hits mostly inhibitors; AlphaScreen BAZ2B-H3K14Ac peptide displacement; hit rate 4.4% among 360,000; also: potency is read from the fitted curve at half-maximal effect; % is scaled to controls: 0 for no effect and ±100 for the full control effect; nearly all actives have a fitted effect of over 60% in size
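Compounds, titrated to a top concentration of 110 uM, were incubated 30 min at room temperature with preformed BAZ2B/acetyl-K14 H3 peptide complex (50 nM each). Proximity signal was measured by AlphaScreen after 20 min with beads.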
G9a inh-2 – confirmation of human histone methyltransferase G9a inhibitors; shares compounds with JMJD2A Tudor; hit rate 89% among 370; G9a H3K9 monomethylation, AlphaScreen, 2 h; Potency, µM, most hits filed as inhibitors; also: potency is read from the fitted curve at half-maximal effect; nearly all actives have a fitted effect of over 65% in size
Numbers without * were called inactive; u = inconclusive; x = no result shown; [ ] = another dose, or the depositor's remark. Unless noted, calls follow the shape of the dose curve; as a rule, active = well fitted curve in the direction sought with a large enough effect; inconclusive = small, poorly fitted or top-dose-only effect, or another doubt; inactive = no such curve, though single readings can be large; an effect the other way counts as inactive or inconclusive.

SMILES	HP1b binding inh	CtBP-E1A blk	JMJD2A Tudor	G9a inh-1	Six1-Eya2 inh	BAZ2B block	G9a inh-2
O=C(c1cccc(Br)c1)N1CCCc2ccccc21	80%	3	-1%	x	24	-5%	x
CCc1cc(C(=O)OC)c(NC(=O)CC2Nc3cc(C)c(C)cc3NC2=O)s1 (configuration not stated)	25%	-4	-15%	u	6	9%	x
CCOc1ccc(CC(=O)Nc2sc(Cc3ccccc3)cc2C(N)=O)cc1OCC	u	1	u	2.5µM*	-8	-1%	6.3*
CCOc1ccccc1NC(=O)c1cc(=O)c2ccc(C)cc2o1	12%	x	-16%	-6%[59 µM]	x	-16%	x
C=CCN=C1NN=C(c2cc(C)n(CCOC)c2C)CS1	37%	1	-5%	-5%[59 µM]	-2	u	x
Oc1ccc(NCc2ccccc2OCc2ccccc2Cl)cc1	-10%	x	u	u	x	25µM*	11*
CCCNC(=O)c1ccc2c(=O)n3c(-c4ccc(C)cc4)csc3nc2c1	-25%	-1	22µM*	u	0	7.1µM*	0.56*
COc1ccc(-c2cnn3c4c(c(C)nc23)CCN4C2CCCC2)cc1OC	19%	-9	-17%	u	-3	8%	x
COc1ccc(C(=S)N2CCOCC2)cc1OC(=O)c1cccc([N+](=O)[O-])c1	-4%	-2	u	-2%	-21	-3%	x
COc1cccc(OC)c1OCCOc1ccccc1OC(C)C	58%	12	51%	28%	-1	8%	x
COc1ccc(Br)cc1CNc1ccc(O)cc1	u	u	u	u	u	40µM*	3.2*
CC(C)(C)C(=O)Nc1ccc(N2CCCC2)cc1	26%	-4	-9%	u	-8	u	2.5*
CN(CC(=O)Nc1ccc(N2CCOCC2)cc1)Cc1c(O)ccc2ccccc12	-1%	4	56µM*	0.5µM*	0	u	0.25*
COc1ccc(NC(=O)C2CC(=O)n3cnnc3S2)cc1 (configuration not stated)	-66%	-1	11µM*	u	9	-34%	0.18*
COc1ccc(OC)c(CN2CCN(C(=O)c3cccc4ccccc34)CC2)c1	22µM*	-7	10µM*	2.5µM*	-14	40µM*	22*
CN(CCOc1ccccc1)Cc1ccccc1	x	4	x	x	0	x	x
Cn1nnnc1SCC(=O)Nc1ccc(Br)cc1Cl	43%	10	9%	2µM*	1	-24%	u
CCOc1nc(NCCc2ccc(OC)c(OC)c2)nc(N2CCN(c3ccc(OC)cc3)CC2)n1	35%	8	2%	u	-1	-24%	2*
Cc1ccc(C(=O)Nc2ccc(N3CCCC3)cc2)cc1	31%	-21	-4%	1.6µM*	-17	-8%	1.3*
CN(C)c1ccc(CNc2ccc3c(c2)ncn3C)cc1	20µM*	-5	18µM*	u	-5	18µM*	10*
Cc1ccc2nc(CSc3nnc(Cc4cccs4)n3C3CCCCC3)cc(=O)n2c1	46%	6	-27%	u	4	-2%	x
COC(=O)c1cnc(NNC(=O)c2ccc([N+](=O)[O-])cc2)nc1C(F)(F)F	10%	4	-22%	2%	12	3%	x
CC(=O)Nc1ccc(N2CCCC2)cc1	9%	-12	-18%	u	-17	3%	6.3*
O=C(NNC(=O)c1ccc(NC(=O)c2ccccc2)cc1)c1ccc(F)cc1	34%	1	-24%	u	0	-23%	x
CCN(CC)c1ccc(NC(=O)c2ccco2)c(C)c1	-8%	6	-36%	u	-3	-12%	x
CCOC(=O)c1ccccc1NC(=O)N1CCCN(S(=O)(=O)c2ccc3c(ccn3CC)c2)CC1	19%[57 µM]	x	-12%	-5%[59 µM]	x	-8%	x
COc1ncc2nc(-c3ccc(F)cc3)c(=O)n(Cc3ccc(F)cc3)c2n1	x	x	x	0%[0.501 µM]	x	x	x

Screening data deposited in PubChem BioAssay by National Center for Advancing Translational Sciences (NCATS).
